# In paper PMC7862700, “An all-to-all approach to the identification of sequence-specific readers for epigenetic DNA modifications on cytosine”:
# Legend:
# Assay in all cases: DAPPL (digital affinity profiling via proximity ligation, sequencing); 10 mM Tris-HCl pH 7.5, 50 mM NaCl, 1 mM DTT, 4% glycerol, room temperature, 30 min; GST-TFs on glutathione beads, 16-mer random dsDNA library, 0.1% formaldehyde crosslink after washing; high values mean tight binding
# FEV = molecular target: T1, FEV (Homo sapiens, UniProt Q99581 1-238); conditions: protein: recombinant; tags: N-terminal GST; dsDNA, one strand shown
# T1 sequence: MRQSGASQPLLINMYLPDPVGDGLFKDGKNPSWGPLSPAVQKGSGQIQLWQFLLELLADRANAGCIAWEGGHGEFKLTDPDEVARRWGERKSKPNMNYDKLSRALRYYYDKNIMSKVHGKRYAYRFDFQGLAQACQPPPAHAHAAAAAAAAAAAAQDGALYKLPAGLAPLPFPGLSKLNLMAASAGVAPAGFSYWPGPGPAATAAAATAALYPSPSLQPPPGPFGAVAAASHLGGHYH
# Summary of the method: (§1)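 A tag-only sample was pooled with DNA-barcoded human transcription factors that had been expressed in yeast as GST fusions and captured on glutathione beads. The pools were incubated for 30 min at room temperature with 200 nmole of a random double-stranded 16-mer DNA library in Tris/NaCl/DTT/glycerol buffer, then washed, crosslinked with 0.1% formaldehyde, proximity-ligated (BsaI/T4 ligase, 1 h, 37 °C), PCR-amplified and sequenced on an Illumina NextSeq500. Binding signal is each hexamer's read frequency for a factor divided by its frequency for the tag-only sample.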
# ETV5 = ETV5 (Homo sapiens, UniProt P41161 1-510); conditions: protein: recombinant; tags: N-terminal GST; dsDNA, one strand shown
# Sequence of ETV5 (P41161 whole entry): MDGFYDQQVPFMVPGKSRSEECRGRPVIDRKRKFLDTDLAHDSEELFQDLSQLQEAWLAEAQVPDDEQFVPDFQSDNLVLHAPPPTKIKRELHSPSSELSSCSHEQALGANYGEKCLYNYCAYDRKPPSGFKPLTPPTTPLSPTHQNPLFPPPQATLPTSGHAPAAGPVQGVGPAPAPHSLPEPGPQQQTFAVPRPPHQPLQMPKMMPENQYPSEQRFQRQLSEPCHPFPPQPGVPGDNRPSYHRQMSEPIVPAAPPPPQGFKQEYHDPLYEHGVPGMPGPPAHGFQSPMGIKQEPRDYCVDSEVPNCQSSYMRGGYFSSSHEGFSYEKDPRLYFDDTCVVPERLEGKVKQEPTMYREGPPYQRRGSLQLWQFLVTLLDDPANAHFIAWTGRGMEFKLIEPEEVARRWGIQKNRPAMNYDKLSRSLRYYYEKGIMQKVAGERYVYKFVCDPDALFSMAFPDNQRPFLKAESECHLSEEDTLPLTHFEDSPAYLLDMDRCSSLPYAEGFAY
# Summary of the method: as §1
# HSF1 = HSF1 (Homo sapiens, UniProt Q00613 1-529); conditions: protein: recombinant; tags: N-terminal GST; chain copies: 3; dsDNA, one strand shown
# Sequence of HSF1 (Q00613 whole entry): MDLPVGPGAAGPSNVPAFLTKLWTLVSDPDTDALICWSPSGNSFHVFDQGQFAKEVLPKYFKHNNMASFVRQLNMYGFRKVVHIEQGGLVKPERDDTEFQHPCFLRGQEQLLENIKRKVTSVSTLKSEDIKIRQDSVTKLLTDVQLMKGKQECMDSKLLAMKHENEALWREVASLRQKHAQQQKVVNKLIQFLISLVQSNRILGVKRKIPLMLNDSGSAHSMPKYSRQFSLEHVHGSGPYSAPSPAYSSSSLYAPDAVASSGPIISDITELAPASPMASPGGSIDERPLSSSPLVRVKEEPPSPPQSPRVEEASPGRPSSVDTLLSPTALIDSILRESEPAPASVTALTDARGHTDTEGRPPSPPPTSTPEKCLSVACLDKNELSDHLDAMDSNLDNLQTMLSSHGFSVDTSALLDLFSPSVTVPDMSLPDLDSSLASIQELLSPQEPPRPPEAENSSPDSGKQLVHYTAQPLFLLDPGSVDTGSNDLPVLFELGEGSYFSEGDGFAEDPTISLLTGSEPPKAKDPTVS
# Summary of the method: as §1
# SPIC = molecular target: T2, SPIC (Homo sapiens, UniProt Q8N5J4 1-248); conditions: protein: recombinant; tags: N-terminal GST; dsDNA, one strand shown
# T2 sequence: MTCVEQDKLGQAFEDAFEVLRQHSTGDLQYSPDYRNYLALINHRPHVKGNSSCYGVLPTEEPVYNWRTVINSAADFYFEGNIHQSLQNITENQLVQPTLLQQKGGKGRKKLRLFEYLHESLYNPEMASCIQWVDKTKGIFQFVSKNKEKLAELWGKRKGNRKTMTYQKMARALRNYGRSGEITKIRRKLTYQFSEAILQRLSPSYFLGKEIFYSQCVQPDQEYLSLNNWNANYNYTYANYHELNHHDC
# Summary of the method: as §1
# ELF4 = ELF4 (Homo sapiens, UniProt Q99607 1-663); conditions: protein: recombinant; tags: N-terminal GST; dsDNA, one strand shown
# Sequence of ELF4 (Q99607 whole entry): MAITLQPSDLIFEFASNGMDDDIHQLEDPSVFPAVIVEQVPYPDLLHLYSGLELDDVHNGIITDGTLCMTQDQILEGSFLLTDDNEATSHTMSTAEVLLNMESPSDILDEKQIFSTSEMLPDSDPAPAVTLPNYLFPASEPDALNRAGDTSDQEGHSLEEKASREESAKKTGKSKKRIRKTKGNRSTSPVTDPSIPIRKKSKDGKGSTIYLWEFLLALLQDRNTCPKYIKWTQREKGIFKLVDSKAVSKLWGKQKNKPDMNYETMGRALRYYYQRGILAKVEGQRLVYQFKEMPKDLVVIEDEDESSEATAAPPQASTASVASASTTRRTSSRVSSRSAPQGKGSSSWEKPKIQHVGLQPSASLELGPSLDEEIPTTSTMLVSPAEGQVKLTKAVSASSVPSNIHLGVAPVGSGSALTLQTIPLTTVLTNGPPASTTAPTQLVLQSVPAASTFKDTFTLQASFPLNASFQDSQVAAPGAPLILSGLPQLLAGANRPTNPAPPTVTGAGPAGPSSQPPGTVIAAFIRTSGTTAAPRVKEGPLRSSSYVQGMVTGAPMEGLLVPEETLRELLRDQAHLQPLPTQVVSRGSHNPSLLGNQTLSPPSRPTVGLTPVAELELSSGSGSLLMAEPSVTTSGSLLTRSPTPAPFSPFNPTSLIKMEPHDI
# Summary of the method: as §1
# ELK4 = molecular target: T3, ELK4 (Homo sapiens, UniProt P28324-2 1-405); conditions: protein: recombinant; tags: N-terminal GST; dsDNA, one strand shown
# T3 sequence: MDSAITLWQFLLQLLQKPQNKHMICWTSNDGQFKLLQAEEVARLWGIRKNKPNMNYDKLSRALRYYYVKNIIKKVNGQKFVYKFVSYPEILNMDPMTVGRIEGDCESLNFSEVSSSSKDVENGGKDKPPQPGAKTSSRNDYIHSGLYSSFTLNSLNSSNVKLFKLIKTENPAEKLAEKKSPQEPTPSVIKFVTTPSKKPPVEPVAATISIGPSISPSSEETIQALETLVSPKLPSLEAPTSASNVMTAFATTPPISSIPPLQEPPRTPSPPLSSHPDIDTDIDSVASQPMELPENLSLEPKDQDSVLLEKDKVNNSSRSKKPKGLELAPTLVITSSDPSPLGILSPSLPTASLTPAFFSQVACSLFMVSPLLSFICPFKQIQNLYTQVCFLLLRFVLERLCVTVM
# Summary of the method: as §1
# ETV2 = molecular target: T4, ETV2 (Homo sapiens, UniProt O00321 1-342); conditions: protein: recombinant; tags: N-terminal GST; dsDNA, one strand shown
# T4 sequence: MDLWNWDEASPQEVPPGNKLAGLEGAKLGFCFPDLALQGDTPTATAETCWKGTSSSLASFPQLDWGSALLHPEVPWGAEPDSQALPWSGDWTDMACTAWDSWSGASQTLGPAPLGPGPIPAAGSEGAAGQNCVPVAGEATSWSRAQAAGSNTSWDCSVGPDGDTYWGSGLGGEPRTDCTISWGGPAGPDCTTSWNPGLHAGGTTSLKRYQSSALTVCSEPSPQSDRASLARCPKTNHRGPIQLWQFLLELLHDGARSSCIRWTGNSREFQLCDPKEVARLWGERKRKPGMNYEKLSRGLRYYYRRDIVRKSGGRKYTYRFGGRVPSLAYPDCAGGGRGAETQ
# Summary of the method: as §1
# ELF3 = molecular target: T5, ELF3 (Homo sapiens, UniProt P78545 1-371); conditions: protein: recombinant; tags: N-terminal GST; dsDNA, one strand shown
# T5 sequence: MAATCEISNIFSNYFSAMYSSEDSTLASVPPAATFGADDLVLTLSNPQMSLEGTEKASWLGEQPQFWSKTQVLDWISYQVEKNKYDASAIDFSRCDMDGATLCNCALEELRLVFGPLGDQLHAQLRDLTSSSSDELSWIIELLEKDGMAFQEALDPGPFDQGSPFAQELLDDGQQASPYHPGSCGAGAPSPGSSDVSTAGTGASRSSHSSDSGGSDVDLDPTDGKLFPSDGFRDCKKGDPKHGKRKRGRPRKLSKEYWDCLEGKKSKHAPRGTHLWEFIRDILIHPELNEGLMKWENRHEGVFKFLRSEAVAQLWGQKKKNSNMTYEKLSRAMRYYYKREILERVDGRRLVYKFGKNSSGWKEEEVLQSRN
# Summary of the method: as §1
# CRX = CRX (Homo sapiens, UniProt O43186 1-299); conditions: protein: recombinant; tags: N-terminal GST; dsDNA, one strand shown
# Sequence of CRX (O43186 whole entry): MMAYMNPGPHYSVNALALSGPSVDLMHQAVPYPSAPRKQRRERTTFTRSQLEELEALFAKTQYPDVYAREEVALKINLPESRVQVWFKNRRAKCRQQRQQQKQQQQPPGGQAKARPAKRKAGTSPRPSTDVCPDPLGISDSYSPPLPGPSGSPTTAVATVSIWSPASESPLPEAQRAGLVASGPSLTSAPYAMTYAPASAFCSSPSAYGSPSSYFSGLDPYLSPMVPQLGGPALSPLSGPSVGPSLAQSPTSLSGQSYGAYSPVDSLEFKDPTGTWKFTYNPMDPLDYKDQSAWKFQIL
# Summary of the method: as §1
# ETV1 = ETV1 (Homo sapiens, UniProt P50549 1-477); conditions: protein: recombinant; tags: N-terminal GST; dsDNA, one strand shown
# Sequence of ETV1 (P50549 whole entry): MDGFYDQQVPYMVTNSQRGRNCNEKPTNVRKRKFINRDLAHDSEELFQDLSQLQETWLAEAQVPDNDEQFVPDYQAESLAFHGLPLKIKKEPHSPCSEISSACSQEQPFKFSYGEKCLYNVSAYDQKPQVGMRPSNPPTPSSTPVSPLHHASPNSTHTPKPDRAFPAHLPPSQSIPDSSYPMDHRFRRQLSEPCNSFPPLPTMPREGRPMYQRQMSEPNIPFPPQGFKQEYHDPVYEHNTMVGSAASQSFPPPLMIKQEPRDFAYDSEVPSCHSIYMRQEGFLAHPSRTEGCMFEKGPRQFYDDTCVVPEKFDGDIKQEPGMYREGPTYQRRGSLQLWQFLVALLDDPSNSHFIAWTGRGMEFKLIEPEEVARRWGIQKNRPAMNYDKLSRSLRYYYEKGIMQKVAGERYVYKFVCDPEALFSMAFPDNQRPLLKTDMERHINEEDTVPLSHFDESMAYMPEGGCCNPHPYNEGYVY
# Summary of the method: as §1
sequence,measurement,setting,value
TGCGAA,binding signal,FEV,"1.14 fold enrichment (6-mer frequency, TF over GST control)"
same,binding signal,ETV5,"1.23 fold enrichment (6-mer frequency, TF over GST control)"
same,binding signal,HSF1,"1.21 fold enrichment (6-mer frequency, TF over GST control)"
same,binding signal,SPIC,"1.02 fold enrichment (6-mer frequency, TF over GST control)"
same,binding signal,ELF4,"1.21 fold enrichment (6-mer frequency, TF over GST control)"
same,binding signal,ELK4,"1.19 fold enrichment (6-mer frequency, TF over GST control)"
same,binding signal,ETV2,"1.18 fold enrichment (6-mer frequency, TF over GST control)"
same,binding signal,ELF3,"1.14 fold enrichment (6-mer frequency, TF over GST control)"
same,binding signal,CRX,"1.06 fold enrichment (6-mer frequency, TF over GST control)"
same,binding signal,ETV1,"1.19 fold enrichment (6-mer frequency, TF over GST control)"
